Sampled rows, rich in hits. Any-hit rate of the full collection: about 1.4%.
Mtb MbtI inh: inhibitors of Mycobacterium tuberculosis siderophore enzyme MbtI; P9WFX0; purified MbtI enzyme, fluorescence intensity read-out; AID 493033; actives 0.89% (n = 100,000); inhibition, % (concentration not given with the values); in the data active = inhibition mostly above about 56%, no sharp cut-off; inactive = mostly below about 77%
Target sequence (P9WFX0 whole entry, looked up): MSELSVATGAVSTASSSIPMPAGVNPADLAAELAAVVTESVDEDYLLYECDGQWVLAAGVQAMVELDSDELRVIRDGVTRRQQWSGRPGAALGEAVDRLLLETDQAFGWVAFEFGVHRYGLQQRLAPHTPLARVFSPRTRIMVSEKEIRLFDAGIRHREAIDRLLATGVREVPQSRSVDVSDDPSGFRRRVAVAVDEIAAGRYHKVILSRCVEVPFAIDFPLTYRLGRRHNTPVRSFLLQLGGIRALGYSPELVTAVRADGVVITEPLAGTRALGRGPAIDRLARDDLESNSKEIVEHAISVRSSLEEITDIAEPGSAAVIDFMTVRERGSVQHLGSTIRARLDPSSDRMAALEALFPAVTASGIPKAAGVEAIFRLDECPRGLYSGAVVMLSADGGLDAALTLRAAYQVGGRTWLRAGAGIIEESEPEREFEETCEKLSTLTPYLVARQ
PV pol inh: inhibitors of poliovirus RNA polymerase binding and polymerization | P03300 | % elongation, % (compound at 16.7 µg/mL) | AID 588519 | poliovirus polymerase elongation, fluorescence polarization; hits give low values | actives 0.66% (n = 150,000); in the data active = % elongation below about 90%
AID504770: E. coli YBA685 growth inhibition, screen for V. cholerae RctB inhibitors | E. coli YBA685 rctB-dependent plasmid, OD600 growth, 3 h; hits give low values | z-score (no concentration beside the values) | actives 0.27% (n = 130,000); in the data active = z-score below about -2, passing the limit was not always enough
MenB inh: Mtb MenB enzyme inhibition; actives 0.43% (n = 100,000); P9WNP5; inhibition, % (concentration not given with the values); MenB enzyme assay, absorbance read-out; in the data active = inhibition above about 21%, passing the limit was not always enough
Numbers stand for hits; – = inactive; · = no result shown; ! = not confirmed by another sample.

SMILES | Mtb MbtI inh | PV pol inh | AID504770 | MenB inh
CCN1CCN(CCCNC(=O)c2cc3c(=O)n(C)c4ccccc4c3s2)CC1 | · | 74 | · | ·
O=C1C=CC(=O)N1c1ccc2ccccc2c1 | 100 | – | – | –
S=c1nc(CCCCc2nc(=S)[nH][nH]2)[nH][nH]1 | 71.8 | 75.0 | – | –
CC(=O)N1CCN(c2nc(N)c3c(N)nc4c(c3c2C#N)CC(=O)N4C)CC1 | – | 18 | – | –
Cc1cc(C)c2c(/N=N/N3CCCCCC3)[nH]nc2n1 | – | – | -3.95 | –
CCCCn1c(=S)[nH]c2ccccc21 | – | – | – | –
Cc1ccc(C)n1-c1ccsc1C(=O)O | – | 48 | – | –
Cc1cc(C)c(C#N)c(=N)o1 | – | 55 | – | –
COCCn1nnnc1CN(Cc1ccco1)Cc1cc2cc(OC)ccc2[nH]c1=O | – | – | – | –
S=c1[nH]nc(-c2ccccc2)n1-c1ccccc1 | – | – | – | –
Cc1cc(S(=O)(=O)/N=C(\N)c2ccccn2)cc(C)c1F | · | · | – | ·
S=c1[nH]nc(CCCOc2ccc(Cl)cc2Cl)o1 | 90 | 87 | – | –
CC1(N)CCS(=O)(=O)C1 (stereo unspecified) | – | – | – | –
CC(C)(C)C(=O)NC1CCN(S(C)(=O)=O)CC1 | – | – | – | 31
O=C(OCc1ccccc1)C1CC2C=CC1C2 (stereo unspecified) | – | – | – | ·
Cc1noc(C)c1COc1cccc(C(=O)N2CCc3ccccc32)c1 | – | – | -2.5 | –
CC1(C)CC(NC(=O)c2scc3c2OCCO3)CC(C)(C)N1 | – | · | – | ·
CCn1c2ccccc2c2cc(NC(=O)C(C)OC(=O)c3cccn3C)ccc21 (stereo unspecified) | – | 20 | – | –
O=C(c1ccc(Cl)cc1)N(c1ccccn1)c1ccccn1 | – | – | – | –
O=S(=O)(c1ccccc1)N1CCN(S(=O)(=O)c2ccc3ccccc3c2)CC1 | – | – | – | –
CC(C)CNS(=O)(=O)c1ccc2nc(NC(=O)c3ccccn3)sc2c1 | 68 | – | – | –
Cc1ccc(S(=O)(=O)N(CC(=O)O)C2CCCCCC2)cc1 | – | – | – | –
Cc1onc(-c2ccccc2)c1C(=O)N1CCSC1=NCc1ccccc1 | – | – | – | –
S=C(NCc1ccco1)Nc1ccccc1 | – | – | – | 37
Cc1ccc(NNC(=S)NC(=O)C2CC2)c(C)c1 | 95 | – | – | –
SMILES | Mtb MbtI inh | PV pol inh | AID504770 | MenB inh
CN(C)S(=O)(=O)c1ccc(C(=O)N2CCCCCCC2)cc1 | – | – | – | –
O=C1c2ccccc2-c2nc3ccccc3nc21 | – | – | – | –
Cn1ccnc1S/C=C/C(=O)c1ccc(Cl)cc1 | 59.0 | – | – | –
O=C(O)Cn1cc(C=C2C(=O)NC(=O)NC2=O)c2ccccc21 | · | – | – | –
Cc1ccc(S(=O)(=O)NCC(=O)NN=C2CCCCC2)cc1 | – | – | – | –
CC1C(=O)NN=C1C(=O)N/N=C/c1ccc(OC(=O)c2ccco2)cc1 (stereo unspecified) | – | – | – | –
CCOc1ccc(CCNC(=O)c2cnc3sc(N4CCCCCC4)nn3c2=O)cc1 | · | – | · | ·
C/C(=N\OC(=O)c1nn(C)cc1Br)c1ccc(Cl)cc1Cl | – | – | – | –
O=C(CN1CCN(c2ncnc3scc(-c4ccc(Cl)cc4)c23)CC1)NC1CC1 | – | – | -4.9 | –
COC(=O)C1C(=O)NC(S)=C(C#N)C1c1ccccc1Cl (stereo unspecified) | 87 | – | – | –
Cc1cccc(C)c1OCc1nc2c3cnn(-c4ccccc4Br)c3ncn2n1 | · | – | · | ·
CC(C)(C)C1(O)C=C(O)C(=O)N1c1cccnc1 (stereo unspecified) | · | – | – | 53
N/C(=N\N=C1CCCCCC1)SCn1nnc2ccccc2c1=O | – | 90.0 | – | –
COCCNC(=S)c1ccc(N(C)C)cc1 | 62 | – | – | –
O=C1c2ccccc2-c2n[nH]c(=S)nc21 | – | 76 | -2.6 | –
Cc1cc(C)c2c(-c3ccccc3)[nH]nc2n1 | – | · | – | ·
Oc1c(Br)cc(Cl)cc1/C=N/c1ccccn1 | – | 75 | – | –
CC(C)c1cc(N)on1 | – | – | -2.2 | –
Cc1conc1NC(c1cccs1)c1ccc2cccnc2c1O (stereo unspecified) | 97 | – | – | –
Cc1cc(C)c(Nc2nn3c(=O)c4cc5c(cc4nc3s2)OCO5)c(C)c1 | · | 87 | · | ·
O=C(/C=c1\[nH]c(=O)/c(=C\c2ccsc2)s1)c1ccco1 | 98 | – | – | –
CN1CCN(C(=S)SCc2nc(N)nc(Nc3ccccc3)n2)CC1 | – | – | – | –
FC(F)(F)c1cccc(N2CCN(C3=Cc4ccccc4C3)CC2)c1 | – | – | – | –
CCC(CC)NC(=O)c1ccc[nH]c1=S | 93.0 | – | – | –
Cc1c(N(C)C(=S)SCC(=O)O)c(=O)n(-c2ccccc2)n1C | – | – | – | –
SMILES | Mtb MbtI inh | PV pol inh | AID504770 | MenB inh
CCc1nonc1NC(=O)c1ccccc1 | – | – | – | –
Cc1cc(C)nc(SCc2csc(N)n2)n1 | – | – | – | –
Cc1cc(=O)c2ccccc2n1CC(N)=O | – | – | – | –
C=CCNc1nc(C(=O)OCC(=O)N(C)C2CCS(=O)(=O)C2)cs1 (stereo unspecified) | – | – | – | –
CCn1c(C)c(CCC(=O)NCc2ccccn2)c(=O)n2nc(-c3ccccc3OC)cc12 | – | – | – | –
C/C(O)=C(\C#N)P(C)(=O)OC(C)C (stereo unspecified) | – | – | – | 41
CC(C(=O)N1CCCC1)N1CCN(c2ccc(F)cc2)CC1 (stereo unspecified) | – | – | – | 41
Cc1c(C(=O)Nc2cccc(F)c2)sc2nc(-c3cc4ccccc4oc3=O)[nH]c(=O)c12 | · | 64 | · | ·
Cn1nc(-c2ccccn2)sc1=S | – | – | – | –
Cc1cc(=O)n2c3c(cc(S(=O)(=O)N(C)c4ccccc4)cc13)CCC2 | – | – | – | –
Cc1ccccc1NC(=O)c1sc2nc3c(cc2c1N)CN(Cc1ccccc1)CC3 | · | – | · | ·
O=C1C=CC(=O)C(c2ccc(C(=O)O)cc2)=C1 | 91 | – | – | –
Cc1cccc2nc(=S)n(C(=O)c3ccc(F)cc3)n12 | · | 74 | – | –
CN(C)CCNC(=O)c1ccc(Br)s1 | – | 89 | – | –
CC(=O)Oc1ccc(-c2ccc(C(=O)O)cc2)cc1Cl | 85 | – | – | ·
CNC(=O)CSc1nnc(Nc2ccc(C(C)C)cc2)s1 | – | – | – | –
CCOC(=O)c1c(N)sc2ccccc12 | · | · | – | ·
S=c1[nH]c2ccc(Cl)cc2[nH]1 | 82 | – | – | –
Cn1c(SCC(=O)NC(=O)Nc2ccccc2F)nc2cc(S(N)(=O)=O)ccc21 | 96 | 85 | – | –
Cc1nc(-c2ccccc2)cc(=O)[nH]1 | – | – | – | 37
Cc1cc(NC(=S)N(C)C)ccc1Br | 96 | – | – | –
COc1ccc(NC(=O)c2c(NCc3ccc(N(C)C)cc3)sc3c2CCC3)cc1 | · | 86.0 | · | ·
COc1ccc(/C=N/n2cn[nH]c2=S)cc1OC | – | – | – | –
